# Laboratory results: PubChem BioAssay (NCATS)
# Records with an inconclusive call do not appear. Where a call stands in place of a potency, no number is given. Where a structure was tested more than once in an assay, its records may differ in their call. The source made the active and inactive calls. Unless noted, the call rests on the fitted dose curve; in most records, active means well fitted curve in the direction sought with a large enough effect; inconclusive means small, poorly fitted or top-dose-only effect, or another doubt; inactive means no such curve, though single readings can be large; an effect the other way counts as inactive or inconclusive.
# Columns and labels:
# [1] = target: Tumor susceptibility gene 101 protein (Homo sapiens) (UniProt Q99816); assay: qHTS Validation Assay for Iinhibitors of HIV-1 Budding by Blocking the Interaction of PTAP/TSG101 (AID 485342; calls by dose curve); conditions: TSG101-PTAP binding, fluorescence polarization, 4-point titration; series mostly up to 115 µM
# Sequence of Tumor susceptibility gene 101 protein (Homo sapiens) (Q99816 whole entry, looked up, the tested form may be a part): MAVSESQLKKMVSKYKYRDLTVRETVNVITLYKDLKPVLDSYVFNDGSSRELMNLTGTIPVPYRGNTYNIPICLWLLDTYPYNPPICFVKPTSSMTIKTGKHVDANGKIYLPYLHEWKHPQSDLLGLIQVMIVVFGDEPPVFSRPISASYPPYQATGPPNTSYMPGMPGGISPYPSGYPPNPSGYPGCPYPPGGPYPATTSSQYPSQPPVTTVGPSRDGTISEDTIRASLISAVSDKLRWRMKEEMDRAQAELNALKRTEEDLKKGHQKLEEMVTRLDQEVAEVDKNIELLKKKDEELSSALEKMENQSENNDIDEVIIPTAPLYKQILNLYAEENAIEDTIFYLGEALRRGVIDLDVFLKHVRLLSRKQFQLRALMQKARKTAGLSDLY
# Method in brief: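 Tsg101 binding domain (10 uM) with FITC-labeled PTAP peptide (50 nM) in HEPES pH 7.5 buffer, 20 min at r.t. with compounds. Binding measured by fluorescence polarization.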
# [2] = qHTS Validation Assay to Find Inhibitors of Chronic Active B-Cell Receptor Signaling (AID 485345; active means well fitted curve in the direction sought with a large enough effect in the main read-out, with a control signal flat, not every such curve was filed as active); conditions: ABC-DLBCL cells, chronic BCR signaling reporter, CBG luciferase; series mostly up to 46.1 µM
# Method in brief: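 TMD8 ABC-DLBCL cells stably carrying doxycycline-inducible IkappaBalpha–green luciferase fusion plus unfused red luciferase; compounds 46 uM to 3 nM, 4 h at 37C with doxycycline. Corrected green/red luminescence ratio normalized to 10 uM MG-132 and basal cell wells; curves fitted.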
# [3] = target: Beta-2 adrenergic receptor (Homo sapiens) (UniProt P07550); assay: qHTS validation assay of beta-arrestin-biased ligands of beta2-adrenergic receptor (AID 485366); conditions: cell-based beta-arrestin recruitment to ADRB2, qHTS; series mostly up to 46.1 µM
# Sequence of Beta-2 adrenergic receptor (Homo sapiens) (P07550 whole entry, looked up): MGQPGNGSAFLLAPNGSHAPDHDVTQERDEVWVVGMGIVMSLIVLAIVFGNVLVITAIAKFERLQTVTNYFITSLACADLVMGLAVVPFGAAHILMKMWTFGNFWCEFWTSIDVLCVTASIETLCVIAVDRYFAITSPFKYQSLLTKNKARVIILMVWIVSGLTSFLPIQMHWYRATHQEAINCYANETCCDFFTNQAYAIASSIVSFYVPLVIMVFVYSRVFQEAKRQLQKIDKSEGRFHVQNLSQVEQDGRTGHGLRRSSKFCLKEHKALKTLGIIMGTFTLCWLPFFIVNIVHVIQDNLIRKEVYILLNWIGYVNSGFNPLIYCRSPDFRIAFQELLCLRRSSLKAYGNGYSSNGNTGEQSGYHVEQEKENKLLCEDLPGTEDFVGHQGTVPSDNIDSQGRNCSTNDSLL
# Method in brief: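 Values derive from curve-fitted %Activity of a luminescent beta-arrestin recruitment reporter; compounds tested up to 46 microM on Tango cells for 18 hr at 37 degrees C, 5% CO2.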
# [4] = target: ATP-dependent 6-phosphofructokinase (Trypanosoma brucei brucei) (UniProt O15648); assay: qHTS Validation Assay to Find Inhibitors of T. brucei phosphofructokinase (AID 485368); conditions: T. brucei PFK enzyme assay, qHTS 7-point titration; at 57.5 µM (top of the series)
# Sequence of ATP-dependent 6-phosphofructokinase (Trypanosoma brucei brucei) (O15648 whole entry, looked up): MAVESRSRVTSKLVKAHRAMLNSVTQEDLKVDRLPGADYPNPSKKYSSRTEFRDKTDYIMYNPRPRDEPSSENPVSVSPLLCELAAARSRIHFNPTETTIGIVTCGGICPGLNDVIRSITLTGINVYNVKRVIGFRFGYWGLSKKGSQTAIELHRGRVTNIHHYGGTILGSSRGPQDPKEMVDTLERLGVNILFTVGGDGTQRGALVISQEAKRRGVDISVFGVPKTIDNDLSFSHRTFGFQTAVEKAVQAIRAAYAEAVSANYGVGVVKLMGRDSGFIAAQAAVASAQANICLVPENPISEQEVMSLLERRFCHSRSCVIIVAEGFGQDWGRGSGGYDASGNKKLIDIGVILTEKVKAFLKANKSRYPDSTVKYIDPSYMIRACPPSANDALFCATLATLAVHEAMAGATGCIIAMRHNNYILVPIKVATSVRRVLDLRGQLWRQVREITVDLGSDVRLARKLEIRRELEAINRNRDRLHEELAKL
# Method in brief: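 Enzyme reaction in triethanolamine buffer pH 8.0 with 5 mM MgCl2, 0.01% Tween20 and 0.1% BSA; PFK 1.25 nM, F6P 0.5 mM, ATP 0.1 mM, 45 min RT. ADP quantified by ADP-Glo.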
# [5] = Quantitative high throughput screen for delayed death inhibitors of the malarial parasite plastid, 96 hour incubation (AID 488745); conditions: Plasmodium falciparum growth; series mostly up to 28.7 µM; further: nearly all actives have a fitted effect of over 70% in size; further: potency means the concentration at half of the fitted maximal effect
# Method in brief: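 Infected erythrocytes were added to compound in Albumax-supplemented RPMI 1640 at 0.1% parasitemia and 2% hematocrit (final), incubated 96 h at 37 C under 5% CO2, then luciferase reagent was added and luminescence measured.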
# [6] = Quantitative high throughput screen for delayed death inhibitors of the malarial parasite plastid, 48 hour incubation (AID 488752); conditions: Plasmodium falciparum growth; series mostly up to 28.7 µM; further: nearly all actives have a fitted effect of over 65% in size; further: potency means the concentration at half of the fitted maximal effect
# Method in brief: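 Readout is firefly luciferase luminescence from a reporter integrated into the parasite genome, with lower signal taken as inhibited growth. Infected red cells (0.1% parasitemia, 2% hematocrit final) are cultured with compound for one 48 h cycle at 37 C.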
# [7] = target: Thioredoxin reductase 1, cytoplasmic (Rattus norvegicus) (UniProt O89049); assay: qHTS Assay for Substrates of Mammalian Selenoprotein Thioredoxin Reductase 1 (TrxR1) (AID 488772); conditions: purified TrxR1, NADPH consumption substrate assay; series mostly up to 57.1 µM;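 further: NADPH fluorescence in the first read after selenite addition and not the 8 min delta; a drop in NADPH fluorescence below the no-compound background marks a TrxR1 substrate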
# Sequence of Thioredoxin reductase 1, cytoplasmic (Rattus norvegicus) (O89049 whole entry, looked up): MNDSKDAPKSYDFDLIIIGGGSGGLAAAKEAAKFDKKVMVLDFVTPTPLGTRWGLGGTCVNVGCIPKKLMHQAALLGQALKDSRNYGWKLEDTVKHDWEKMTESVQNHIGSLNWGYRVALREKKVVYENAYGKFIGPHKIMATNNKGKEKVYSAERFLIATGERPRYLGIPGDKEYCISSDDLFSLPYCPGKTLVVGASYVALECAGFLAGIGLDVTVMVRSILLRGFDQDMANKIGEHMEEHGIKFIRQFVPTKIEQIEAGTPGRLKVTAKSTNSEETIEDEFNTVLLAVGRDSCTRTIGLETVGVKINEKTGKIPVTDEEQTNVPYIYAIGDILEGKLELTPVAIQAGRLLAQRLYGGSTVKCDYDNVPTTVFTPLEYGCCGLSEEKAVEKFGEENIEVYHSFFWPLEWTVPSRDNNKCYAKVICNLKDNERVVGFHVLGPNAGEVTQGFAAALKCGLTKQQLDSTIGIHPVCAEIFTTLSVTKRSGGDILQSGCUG
# Method in brief: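 Quantitative HTS in Tris-HCl buffer at pH 7.5 with EDTA and Tween-20, using rat TrxR1, 400 uM NADPH and 400 uM selenite (final). A fall in initial NADPH fluorescence relative to background marked substrate behaviour.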
# [8] = target: Thioredoxin reductase 1, cytoplasmic (Rattus norvegicus) (UniProt O89049); assay: qHTS Assay for Inhibitors of Mammalian Selenoprotein Thioredoxin Reductase 1 (TrxR1) (AID 488773); conditions: purified TrxR1 enzyme activity; Potency: inhibition; series mostly up to 57.1 µM;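 further: drop in NADPH fluorescence over an 8 min run after selenite addition; nearly all actives have a fitted effect of over 40% in size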
# Method in brief: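 Steps: enzyme (90 nM) plus NADPH (400 uM final), 5 min at ~22 deg C; compound added, 15 min; selenite (400 uM final) added; fluorescence followed for 8 min. Concentration-response curves derived from the normalized delta values.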
# [9] = target: Flap endonuclease 1 (Homo sapiens) (UniProt P39748); assay: qHTS Validation Assay for the Inhibitors of Human Flap endonuclease 1 (FEN1) (AID 488816); conditions: FEN1 nuclease activity, fluorogenic DNA substrate; series mostly up to 57.1 µM
# Sequence of Flap endonuclease 1 (Homo sapiens) (P39748 whole entry, looked up): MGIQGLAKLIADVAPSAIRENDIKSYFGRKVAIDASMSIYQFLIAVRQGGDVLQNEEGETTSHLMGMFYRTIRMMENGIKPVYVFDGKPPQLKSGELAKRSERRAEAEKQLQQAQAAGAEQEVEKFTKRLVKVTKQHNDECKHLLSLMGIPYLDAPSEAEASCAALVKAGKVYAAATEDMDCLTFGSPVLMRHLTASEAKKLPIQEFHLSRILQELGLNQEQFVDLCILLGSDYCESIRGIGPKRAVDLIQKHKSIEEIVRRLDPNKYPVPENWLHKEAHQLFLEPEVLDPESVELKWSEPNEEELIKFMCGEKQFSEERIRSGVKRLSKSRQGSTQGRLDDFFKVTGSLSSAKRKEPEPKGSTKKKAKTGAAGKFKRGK
# Method in brief: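 Human FEN1 (10 nM) preincubated 15 min at room temperature with compounds, then flap DNA substrate added at 50 nM final. Fluorescence read at 0 and 15 min; concentration-response fitted with four-parameter Hill equation.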
# [10] = target: M-phase phosphoprotein 8 (Homo sapiens) (UniProt Q99549); assay: qHTS Validation Assay for Inhibitors for MPP8 Chromodomain Interactions with Methylated Histone Tails (AID 488949); conditions: AlphaScreen MPP8 binding to H3K9me3 peptide; series mostly up to 57.1 µM; further: nearly all actives have a fitted effect of over 55% in size; further: potency means the concentration at half of the fitted maximal effect
# Sequence of M-phase phosphoprotein 8 (Homo sapiens) (Q99549 whole entry, looked up): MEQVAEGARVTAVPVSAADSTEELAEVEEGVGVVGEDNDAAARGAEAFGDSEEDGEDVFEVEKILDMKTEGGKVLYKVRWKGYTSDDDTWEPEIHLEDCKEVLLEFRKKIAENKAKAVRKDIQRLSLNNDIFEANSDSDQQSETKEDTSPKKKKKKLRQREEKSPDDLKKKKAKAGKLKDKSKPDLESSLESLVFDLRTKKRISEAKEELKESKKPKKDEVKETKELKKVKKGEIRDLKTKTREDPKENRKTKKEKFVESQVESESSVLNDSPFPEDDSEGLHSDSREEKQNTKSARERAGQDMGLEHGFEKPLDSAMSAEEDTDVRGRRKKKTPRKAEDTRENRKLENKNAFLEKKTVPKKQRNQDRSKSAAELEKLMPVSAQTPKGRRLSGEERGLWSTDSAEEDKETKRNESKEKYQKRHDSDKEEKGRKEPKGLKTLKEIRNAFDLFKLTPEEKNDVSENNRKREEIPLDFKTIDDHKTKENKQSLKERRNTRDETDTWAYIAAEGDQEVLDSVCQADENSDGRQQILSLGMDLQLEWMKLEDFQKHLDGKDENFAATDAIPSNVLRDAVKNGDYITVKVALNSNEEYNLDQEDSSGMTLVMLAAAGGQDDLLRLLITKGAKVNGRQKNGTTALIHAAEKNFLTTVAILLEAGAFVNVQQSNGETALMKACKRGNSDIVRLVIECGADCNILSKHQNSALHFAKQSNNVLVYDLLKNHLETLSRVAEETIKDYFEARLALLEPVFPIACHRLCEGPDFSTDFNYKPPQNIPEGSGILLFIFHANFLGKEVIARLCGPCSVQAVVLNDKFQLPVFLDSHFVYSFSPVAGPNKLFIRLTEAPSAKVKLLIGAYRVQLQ
# Method in brief: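 MPP8 (50 nM) was pre-bound to 50 nM biotinylated H3(1-18)K9me3 peptide in PBS pH 7.4 with 0.01% Tween-20. Compounds were then added for 30 min at room temperature, and complex disruption was read by AlphaScreen with streptavidin donor and nickel-chelate acceptor beads.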
SMILES,outcome [1],outcome [2],outcome [3],outcome [4],Potency [5],Potency [6],outcome [7],Potency [8],Potency [9],Potency [10]
CCCN1CCO[C@@H]2c3cc(O)ccc3OC[C@H]21,inactive,inactive,inactive,inactive,inactive,inactive,inactive,inactive,inactive,inactive
NC(CP(=O)(O)O)C(=O)O (configuration not stated),inactive,inactive,inactive,inactive,inactive,inactive,inactive,inactive,inactive,inactive
O=C(N[C@H]1CN2CCC1CC2)c1ccc(Cl)cc1,inactive,inactive,inactive,inactive,,,inactive,inactive,inactive,inactive
O=C(O)[C@@H]1CCN1,inactive,inactive,inactive,inactive,inactive,inactive,inactive,inactive,inactive,inactive
CCCN1CCC[C@H](c2cccc(O)c2)C1,inactive,inactive,inactive,inactive,inactive,inactive,inactive,inactive,,inactive
CS(=N)(=O)CC[C@H](N)C(=O)O (some centres not stated),inactive,inactive,inactive,inactive,inactive,inactive,inactive,inactive,inactive,inactive
NC1CC1c1ccccc1 (configuration not stated),inactive,inactive,inactive,inactive,inactive,inactive,inactive,inactive,inactive,inactive
Clc1cnc(Oc2ccc(Oc3ncc(Cl)cc3Cl)cc2)c(Cl)c1,inactive,inactive,inactive,inactive,inactive,inactive,inactive,inactive,inactive,inactive
c1ccc2sc(C3(N4CCCCC4)CCCCC3)cc2c1,inactive,inactive,inactive,,,,inactive,inactive,inactive,inactive
CN[C@@H](C)[C@H](O)c1ccccc1,,,,,,,,,,3.55 µM (active)
CC[C@@]1(O)C(=O)OCc2c1cc1n(c2=O)Cc2cc3ccccc3nc2-1,inactive,,inactive,inactive,1.47 µM (active),2.33 µM (active),inactive,inactive,inactive,inactive
CC[C@@H]1C(=O)OC[C@@H]1Cc1cncn1C,,,,,inactive,inactive,,,,inactive
CC(C)NC(C)Cc1ccc(I)cc1 (configuration not stated),inactive,inactive,inactive,,,,inactive,inactive,inactive,inactive
NCc1cc(=O)[nH]o1,inactive,inactive,inactive,,inactive,inactive,inactive,inactive,inactive,inactive
O=C1CCCN1CC#CCN1CCCC1,inactive,inactive,inactive,,inactive,inactive,inactive,inactive,inactive,inactive
NC(N)=NOCCC(N)C(=O)O (configuration not stated),inactive,inactive,inactive,,inactive,inactive,inactive,inactive,inactive,inactive
C/C=C(/C)C(=O)O[C@H]1C(C)=C2[C@H]([C@@H]1OC(=O)CCCCCCC)[C@@](C)(OC(C)=O)C[C@H](OC(=O)CCC)[C@@]1(O)[C@H]2OC(=O)[C@@]1(C)O,inactive,,inactive,,,,,,inactive,inactive
Cn1cnc(CCN)c1,inactive,inactive,inactive,,inactive,inactive,inactive,inactive,inactive,inactive
C[N+](C)(C)CC(=O)O,,,,,,inactive,,,inactive,inactive
C[N+]1(C)C2CC(OC(=O)[C@H](CO)c3ccccc3)CC1C1OC12 (some centres not stated),,,,inactive,,,,,inactive,inactive
CC(Cc1ccc(O)cc1)NCC(O)c1cc(O)cc(O)c1 (configuration not stated),inactive,inactive,,,inactive,inactive,inactive,inactive,,inactive
CN[C@@H]1C[C@@H](c2ccc(Cl)c(Cl)c2)c2ccccc21,inactive,,inactive,,,,inactive,inactive,,inactive
Cc1c(C(=O)c2cccc3ccccc23)c2cccc3c2n1[C@H](CN1CCOCC1)CO3,inactive,,inactive,inactive,,,inactive,inactive,inactive,inactive
NC(=O)CN1CC(O)CC1=O (configuration not stated),inactive,inactive,inactive,,inactive,inactive,inactive,inactive,,inactive
C=CCN1CC[C@]23CCCCC2[C@H]1Cc1ccc(O)cc13 (some centres not stated),inactive,inactive,inactive,,inactive,inactive,inactive,inactive,inactive,inactive
CN1C2CCC1CC(OC(=O)c1cc(Cl)cc(Cl)c1)C2 (configuration not stated),inactive,,inactive,inactive,,inactive,,inactive,inactive,inactive
COc1ccc2c(c[n+](C)c3c4cc5c(cc4ccc23)OCO5)c1OC,inactive,,inactive,,inactive,,inactive,inactive,,inactive
Cc1nc(-c2ccc(-c3ccc(C(=O)N4CCc5cc6c(cc54)C4(CCN(C)CC4)CO6)cc3)c(C)c2)no1,,,,,,,,,,11.2 µM (active)
Clc1ccc(C(c2ccc(Cl)cc2)n2cc[n+](CC(OCc3ccc(Cl)cc3Cl)c3ccc(Cl)cc3Cl)c2)cc1 (configuration not stated),,,,,,,,,inactive,35.5 µM (active) and inactive
